In all, about 33,000 sequences were measured (“E-score (-0.5 to 0.5)”: median about -0.035, highest 2% from about 0.34 on). Many of the other results were omitted from the sample, so the highest values are more common in it than they were.
molecular target: T1, Mot3 (UniProt P54785); assay: PBM E-score (8-mer binding enrichment) (E-score (-0.5 to 0.5)); higher = stronger / more preferred TF binding; conditions: protein concentration: 200 nM; construct: GST-full length
T1 sequence: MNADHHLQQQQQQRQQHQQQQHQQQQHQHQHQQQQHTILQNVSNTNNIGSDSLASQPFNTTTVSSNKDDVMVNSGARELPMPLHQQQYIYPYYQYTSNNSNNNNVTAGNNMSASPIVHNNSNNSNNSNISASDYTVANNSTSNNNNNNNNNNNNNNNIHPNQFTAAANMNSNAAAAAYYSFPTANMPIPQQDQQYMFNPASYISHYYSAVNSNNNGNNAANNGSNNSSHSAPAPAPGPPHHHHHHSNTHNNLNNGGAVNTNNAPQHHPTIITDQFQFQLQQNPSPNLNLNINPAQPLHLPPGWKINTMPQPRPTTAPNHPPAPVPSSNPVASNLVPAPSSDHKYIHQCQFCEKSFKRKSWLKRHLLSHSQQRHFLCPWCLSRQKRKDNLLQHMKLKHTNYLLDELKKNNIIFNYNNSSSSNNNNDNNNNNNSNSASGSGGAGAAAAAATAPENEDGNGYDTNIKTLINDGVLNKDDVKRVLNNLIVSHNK
Outline: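 E-scores (a modified Wilcoxon-Mann-Whitney statistic) were assigned by the Universal PBM Analysis Suite to every ungapped eight-base word pooled with its reverse complement. The input came from universal all-10-mer Agilent arrays made double-stranded by primer extension and probed with GST-tagged yeast transcription factors at about 100-200 nM. Fluorescent anti-GST detected bound protein, and masliner normalised the scans.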

| Sequence | PBM E-score |
| --- | --- |
| AACACGAC | 0.344 |
| CAGACATG | 0.106 |
| CAGGCAAA | 0.481 |
| ACTCCGGG | -0.248 |
| ACTTGCCG | -0.189 |
| AGAGGAAC | 0.0727 |
| GAGTAATA | 0.147 |
| CCAGACGG | -0.383 |
| CGCGTGCA | 0.0183 |
| CGCACTGC | -0.0709 |
| CTCAAGCC | -0.236 |
| AATTGCCT | 0.472 |
| ATGCTGCC | -0.0402 |
| CATGTCGG | 0.222 |
| GGCGTGCA | -0.243 |
| CAAAGCAG | 0.05 |
| TTGCCCAA | 0.111 |
| AGGTACCA | 0.361 |
| ATCTGAAA | -0.0689 |
| CTCGAGCA | -0.0333 |
| CCCCTTGC | -0.152 |
| ATCAGCCC | -0.272 |

| Sequence | PBM E-score |
| --- | --- |
| ACCTAGCA | 0.0477 |
| AGTGCCAC | -0.35 |
| CGCGTGCC | 0.433 |
| GCCCTTAC | -0.0326 |
| AACCCACA | 0.0686 |
| AAGGAACA | 0.453 |
| GGGTAAGA | -0.146 |
| ACATCTTA | 0.0996 |
| CAATGGAC | -0.189 |
| GTAGGCTA | 0.226 |
| CTACAGGC | 0.354 |
| AGCAGGCC | -0.0206 |
| GCAGGTCC | -0.168 |
| CACAGGAC | -0.175 |
| ATTTTACA | 0.336 |
| CCTCTGAC | -0.145 |
| GAAGATAC | -0.078 |
| ATGTAGGA | 0.158 |
| ACAGGAGA | -0.0281 |
| GGTGTTAA | 0.28 |
| GTCAGAGA | -0.242 |
| ATGTAGGC | 0.361 |

| Sequence | PBM E-score |
| --- | --- |
| CCTGTAAA | 0.335 |
| GTTTCCAA | -0.12 |
| ATGTTTTA | 0.362 |
| CCTTAAGC | 0.0192 |
| TCTGTAAA | 0.231 |
| GAAGGCAA | 0.489 |
| ATTTTTAC | 0.34 |
| AGATGTAT | 0.133 |
| ACTTTACA | 0.313 |
| CGCCTCCA | -0.0882 |
| TAGGAGCA | 0.0656 |
| ATTTACAG | 0.228 |
| CACACTCC | -0.178 |
| CCCAGTGA | -0.203 |
| CGATCGCG | -0.102 |
| ATAGACCC | 0.178 |
| ACGTACGG | -0.163 |
| CCCATGAG | -0.314 |
| CGAAGGCC | -0.0438 |
| CCAAGACG | -0.236 |
| ACTGTAAG | 0.0605 |
| TATAGGCA | 0.482 |

| Sequence | PBM E-score |
| --- | --- |
| AAATATAC | 0.0863 |
| CCGCAGGC | 0.272 |
| CGGAAAGC | -0.151 |
| AGGAACGC | 0.451 |
| AGCATGGC | 0.0473 |
| GTTCCTTA | 0.428 |
| AGCGAAGC | -0.0443 |
| CCAAGGCA | 0.458 |
| ATACACAT | 0.3 |
| GGAGGCGA | -0.194 |
| GATTACAC | 0.419 |
| ATCAACAA | 0.224 |
| AACACACG | 0.266 |
| GAAGGCTA | 0.0397 |
| CGTGTTAG | 0.354 |
| AACTCTCT | -0.19 |
| AGAAGGTA | 0.347 |
| CGCGAGAC | -0.11 |
| AGCTGGAA | -0.29 |
| ACTGCCTA | 0.199 |
| AGTAGGAC | -0.258 |
| GTCAGGAA | 0.277 |

| Sequence | PBM E-score |
| --- | --- |
| ATGCTCAG | 0.15 |
| CAGATCGA | -0.213 |
| CGGGGACC | -0.0971 |
| GGTGCGAC | -0.251 |
| AGGAGGCC | -0.263 |
| CATGTTTA | 0.371 |
| AAGCCCAT | -0.253 |
| CCGAAGAC | -0.306 |
| ATCAAAAC | -0.118 |
| GTACACAA | 0.323 |
| CTTAGGCC | -0.0744 |
| GTTCTGGA | 0.0443 |
| GCTACCAC | -0.216 |
| AAACAGCG | 0.0286 |
| AACTGGAT | -0.153 |
| AAATACCC | -0.0215 |
| AACAGGCA | 0.484 |
| TTACCTAA | 0.285 |
| AAAAGATG | 0.11 |
| AGGCAAAT | 0.479 |
| CTTGGCGA | -0.105 |
| TACAGTAA | 0.194 |
